The text below walks through data of PubChem BioAssay (NCATS).

For test [1], the target named is Glutathione peroxidase 1 (Homo sapiens) (UniProt P07203). As to the kind of experiment: Primary qHTS Assay for Inhibitors of Recombinant Selenoprotein Glutathione Peroxidase 1 (GPX1) (AID 1845191). For activity, negative = inhibition: % is set by controls: 0 for no effect and ±100 for the full control effect. Note: nearly all actives have a fitted effect of over 65% in size. Note: potency is the fitted concentration of half-maximal effect. A digest of the protocol:
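GPX1 10 nM, GR 100 nM, GSH 1 mM, NADPH 0.5 mM, CHP 0.5 mM (final). 30-min cpd preincubation, RT. Ex340/Em450 read t=0, t=15 min.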
(In qHTS, concentration-response curves come from the screen itself.)

Test [2] concerns the target Phospholipid hydroperoxide glutathione peroxidase GPX4 (Homo sapiens) (UniProt P36969). Kind of test: Primary qHTS Assay for Inhibitors of Recombinant Selenoprotein Glutathione Peroxidase 4 (GPX4) (AID 1845192). For activity change, negative = inhibition: series mostly up to about 50 µM; % is set by controls: 0 for no effect and ±100 for the full control effect. Note: nearly all actives have a fitted effect of over 65% in size. The method, boiled down: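 qHTS, GR-coupled: GPX4 200 nM + cpd 30 min RT → GSH 1 mM, NADPH 0.5 mM, GR 100 nM → CHP 0.5 mM start; fluor 340/450 at t0 and t15 min; no-enzyme wells as control.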

Test [3] concerns the target Luciferin 4-monooxygenase (Photinus pyralis) (UniProt P08659). Kind of test: Primary firefly luciferase (FLuc) qHTS assay for identification of artifact compounds. (AID 1845220).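 For activity change, negative = inhibition: series mostly up to about 54 µM; plate controls were DMSO vehicle for no effect and no enzyme for full effect.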 Note: nearly all actives have a fitted effect of over 60% in size. The method, boiled down: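 In this counter-screen for luciferase artifacts, test compounds met substrate (10 uM each luciferin and ATP) before 10 nM enzyme started the reaction. Light output was measured 5 min later.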

The nature of test [4]: Primary fluorescence-based thiol-reactive (MSTI) qHTS assay for identification of artifact compounds. (AID 1845221).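 For activity change, negative = thiol reactive: series mostly up to about 54 µM; thiol-reactive compounds lower the probe fluorescence signal.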 Note: nearly all actives have a fitted effect of over 65% in size. Note: potency is the fitted concentration of half-maximal effect. The method, boiled down:
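Reactivity toward the thiol probe MSTI (4 uM) is scored by fluorescence at Ex/Em 525/598 nm after 1 h at room temperature. Acetyl-MSTI and MSTI define the activity scale.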

The nature of test [5]: Primary redox qHTS assay for identification of artifact compounds. (AID 1845223).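 Note: 0% = DMSO and 100% = reference compound.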 A digest of the protocol:
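Redox-cycling detection via DTT (250 uM final) oxidation coupled to Amplex Red (25 uM)/HRP (250 mU/mL) in HBSS. 15 min preincubation plus 30 min after DTT, room temperature. Ex/Em 525/598 nm; 4-parameter Hill fit against DMSO and 10 uM DA3003.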

Test [6] concerns Nanoluciferase (engineered Oplophorus gracilirostris luciferase). As to the kind of experiment: Primary Nanoluciferase (NLuc) qHTS assay for identification of artifact compounds. (AID 1845222).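 Note: NLuc secreted into diluted conditioned medium of S16 cells; series mostly up to about 54 µM.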 The method, boiled down:
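Using secreted nanoluciferase in S16 culture medium (0.22 um filtered, 1:55 dilution), compounds were preincubated 15 min at RT. Signal was generated with Nano-Glo reagent (1:100) over 5 min.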

A number with no mark means an inactive call. Results filed as inconclusive are left out. Calls of active or inactive are those of the source. Calls come from the whole dose curve; as a rule, active = well fitted curve in the direction sought with a large enough effect; inconclusive = small, poorly fitted or top-dose-only effect, or another doubt; inactive = no such curve, though single readings can be large; an effect the other way counts as inactive or inconclusive. *1 amine or outer side, *2 acyl side, *3 side chain or, on linkers, in order; H or OH if unused. Where a SMILES comes first, the peptide text is derived from it. [ ]: non-standard residue; d: D form. The star is where a group is joined. ξ: configuration not given here. X9 = CCC(C)(N*)C(=O)C1CC[C@@H](C(=O)N[C@@H](Cc2ccccc2)C(=O)NCC(=O)O)N1; X8 = O=C([C@@H]1CC(O)CN1[*:1])[*:2]; aIle = CC[C@@H](C)[C@H](N)C(=O)O; Thr(3ξ) = CC(O)[C@H](N)C(=O)O; ξIva = CCC(C)(N)C(=O)O; Aib = CC(C)(N)C(=O)O

Phospholipid hydroperoxide glutathione peroxidase GPX4 (Homo sapiens), sequence (P36969 whole entry, looked up): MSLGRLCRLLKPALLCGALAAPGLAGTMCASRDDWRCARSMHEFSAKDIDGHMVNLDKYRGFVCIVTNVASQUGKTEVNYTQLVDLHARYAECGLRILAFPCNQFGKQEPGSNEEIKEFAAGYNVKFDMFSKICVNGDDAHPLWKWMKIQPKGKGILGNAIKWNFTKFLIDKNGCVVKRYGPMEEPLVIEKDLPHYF
Glutathione peroxidase 1 (Homo sapiens), sequence (P07203 whole entry, looked up): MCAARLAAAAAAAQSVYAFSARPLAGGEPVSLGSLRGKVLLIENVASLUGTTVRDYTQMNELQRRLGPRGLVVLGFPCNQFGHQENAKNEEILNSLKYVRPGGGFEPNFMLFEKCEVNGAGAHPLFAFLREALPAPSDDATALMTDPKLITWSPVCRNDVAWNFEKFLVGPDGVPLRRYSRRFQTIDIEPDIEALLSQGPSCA

On to `C=C1CCC(OC(C)=O)C2(C)CC3OC(=O)C(C)=C3CC12` (stereo unspecified), for which the Potency result in test [1], in test [2], in test [3], in test [4] and in test [5] was “inactive” in each case.
`C/C(=C\C(=O)C[C@@]12C(=O)O[C@]3(C)CC[C@H]1C[C@H]23)C(N)=O`: the Potency result in test [1], in test [2], in test [3] and in test [6] was “inactive” throughout.
Regarding `COC(=O)[C@H](c1ccccc1Cl)N1CCC2SC(=O)C=C2C1` (stereo partly specified), the Potency in test [1] was 8.06 µM (active). Further, the Potency result in test [2], in test [3] and in test [6] was “inactive” in each case.
For `CC1(CO)CC(O)C2(C)CCC3(C)C(=CCC4C5(C=O)CCC(OC6OC(C(=O)O)C(O)C(O)C6OC6OC(C(=O)O)C(O)C(O)C6O)C(C)(C)C5CCC43C)C2C1` (stereo unspecified), the Potency result in test [1] and in test [2] was “inactive” in each case. Besides, the activity change, negative = inhibition in test [3] was -10.9% [at 11.6 µM]. In addition, the activity, negative = inhibition in test [6] is -13.8% [at 11.6 µM].
With `O=C1C[C@@]2(C(=O)N1)C(=O)N(Cc1ccc(Br)cc1F)C(=O)c1cccn12`, the Potency result in test [1], in test [2], in test [3], in test [4] and in test [5] was “inactive” each time.
Take `C/C(=C\CCC(C)(C)O)CCO[C@@H]1O[C@H](CO[C@@H]2O[C@@H](C)[C@H](O)[C@@H](O)[C@H]2O)[C@@H](O)[C@H](O)[C@H]1O`: the Potency entry in test [1], in test [2], in test [3] and in test [6] was “inactive” throughout.
In the case of `CC[C@@H](C)[C@H](NC(=O)C(C)(C)NC(=O)[C@H](CCC(N)=O)NC(=O)C(C)(CC)NC(=O)[C@H](Cc1c[nH]c2ccccc12)NC(C)=O)C(=O)N[C@H](C(=O)NC(C)(C)C(=O)N[C@@H](CC(C)C)C(=O)NC(C)(C)C(=O)N1CCC[C@H]1C(=O)N[C@@H](CCC(N)=O)C(=O)NC(C)(C)C(=O)N1CC(O)C[C@H]1C(=O)NC(C)(CC)C(=O)C1CC[C@@H](C(=O)N[C@@H](Cc2ccccc2)C(=O)NCC(=O)O)N1)C(C)O` (stereo partly specified) (Ac-W[ξIva]Q[Aib][aIle][Thr(3ξ)][Aib]L[Aib]PQ[Aib][X8]-X9), the Potency entry in test [1] and in test [2] was “inactive” each time. In test [3], the activity change, negative = inhibition was -13.1% [at 6.45 µM]. For the same compound, the activity change, negative = thiol reactive in test [4] was -2.24% [at 6.41 µM]. For the same compound, the redox activity (% of DA3003) in test [5] was 8.28% [at 6.41 µM].
For the compound `O=C(O)CC1CCC(c2ccc(NC(=O)c3nnc(Nc4ccc(F)c(F)c4)o3)cc2)CC1` (stereo unspecified), the Potency entry in test [1], in test [2], in test [3], in test [4] and in test [5] was “inactive” in each case.
`CC(=O)O[C@@H]1[C@@H](O)[C@H](C)O[C@@H](O[C@H]2[C@@H]3C=CO[C@@H](O[C@@H]4O[C@H](CO)[C@@H](O)[C@H](O)[C@H]4OC(C)=O)[C@@H]3[C@@]3(CO)O[C@@H]23)[C@@H]1OC(=O)/C=C/c1ccc(O)cc1`: the Potency entry in test [1], in test [2], in test [3] and in test [5] was “inactive” in each case. Further, in test [4], the Potency was 6.3 µM (active).
As to `CC(=O)OC/C(=C/C(=O)O)CC[C@@H]1C(CO)=CC[C@@H]2C(C)(C)CCC[C@@]12C`, the Potency result in test [1], in test [2], in test [3] and in test [6] was “inactive” in each case.
Regarding `COc1ccccc1Oc1c(NS(=O)(=O)c2ccc(C)cn2)nc(-c2ccncc2)nc1OC`, the Potency entry in test [1], in test [2], in test [3], in test [4] and in test [5] was “inactive” in each case.
Turning to `Cc1cccc(-c2nn3c(c2-c2ccnc4ccc(C(N)=O)cc24)CCC3)n1`, the Potency result in test [1], in test [2], in test [3], in test [4] and in test [5] was “inactive” in each case.
For `CCC12CCCN3CCc4c(n(c5ccccc45)C(O)C1)C32` (stereo unspecified), the Potency result in test [1], in test [2], in test [3] and in test [6] was “inactive” in each case.
Consider `C/C=C(\C)C(=O)OCC1OC(OC2OC(CO)C(O)C(O)C2O)C(O)C(O)C1O` (stereo unspecified), for which the Potency entry in test [1], in test [2], in test [3] and in test [6] was “inactive” throughout.
With `O=C(O)CCc1c(C(=O)O)[nH]c2cc(Cl)cc(Cl)c12`, the Potency result in test [1], in test [2], in test [3], in test [4] and in test [5] was “inactive” throughout.
Take `C[C@@H]1O[C@@H](O[C@H]2[C@H](OC(=O)[C@]34CCC(C)(C)C[C@H]3C3=CCC5[C@@]6(C)C[C@@H](O)[C@@H](O)[C@@](C)(CO)C6[C@H](O)C[C@@]5(C)[C@]3(C)CC4)OC[C@H](O)[C@@H]2O)[C@H](O)[C@H](O)[C@H]1O[C@@H]1OC[C@@H](O)[C@H](O[C@H]2O[C@H](C)[C@@H](O)[C@H](O)[C@@H]2O)[C@H]1O` (stereo partly specified): the Potency result in test [1] and in test [2] was “inactive” in each case. The outcome in test [3] is “inactive [at 11.6 µM]”. Further, the activity change, negative = thiol reactive in test [4] is 381% [at 11.5 µM]. In addition, in test [5], the redox activity (% of DA3003) was 18.5% [at 11.5 µM].
For the compound `COc1c2c(c(C)c3c1C(=O)OC3)OC1(C)CC(O)C34OC(OC)(CCC3(C)C1C2)OC4(C)CO` (stereo unspecified), the Potency entry in test [1], in test [2], in test [3] and in test [6] was “inactive” throughout.
On to `COc1ccc(NC(=O)c2ccc(-c3ccc(C(N)=O)cc3C)cc2)cc1N1CCN(C)CC1`, for which the Potency entry in test [1], in test [2], in test [3], in test [4] and in test [5] was “inactive” in each case.
Turning to `COc1ccc(/C=C/C(=O)O[C@@H]2[C@@H](O)[C@@H](O)[C@H](O[C@H]3[C@@H]4C=CO[C@@H](O[C@@H]5O[C@H](CO)[C@@H](O)[C@H](O)[C@H]5O)[C@@H]4[C@@]4(CO)O[C@@H]34)O[C@H]2C)cc1`, the Potency result in test [1], in test [2], in test [3] and in test [6] was “inactive” in each case.
On to `COC1OC(OC)C(O)(CCC2(C)C(C)CCC3(C)C2CC(O)C(O)C32CO2)C1O` (stereo unspecified), for which the Potency entry in test [1], in test [2], in test [3], in test [6] and in test [5] was “inactive” throughout.
